# PubChem BioAssay (EPA / NIEHS)
# Inconclusive results are not listed. Active and inactive are the calls of the source. The calls were made as follows, unless noted: active = hit-call score of the fitted dose curve at least 0.9, where 1 is the maximum; inactive = score below 0.9.
# How the values were obtained:
# [1] = biological target: Androgen receptor (Homo sapiens) (UniProt P10275); experiment: ATG_AR_TRANS: Attagene TRANS-FACTORIAL HepG2 Assay for human Androgen Receptor (AR) (AID 2282973; active = hit-call score of the fitted dose curve at least 0.9, where 1 is the maximum); settings: HepG2 Attagene TRANS-FACTORIAL AR reporter transcription
# Summary of the method: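 HepG2 cells transiently transfected with multiplexed GAL4-UAS reporter units and chimeric NR-Gal4 fusion; 24 h compound exposure. Reporter mRNA measured by RT-PCR, 6-FAM labelling, HpaI digestion and capillary electrophoresis; gain-of-signal fitted relative to DMSO baseline.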
# [2] = biological target: Glucocorticoid receptor (Homo sapiens) (UniProt P04150); experiment: ATG_GR_TRANS: Attagene TRANS-FACTORIAL HepG2 Assay for human Glucocorticoid Receptor (GR) (AID 2282978; active = hit-call score of the fitted dose curve at least 0.9, where 1 is the maximum;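 also: activators score as hits since higher reporter transcript over DMSO is fitted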); settings: HepG2 Attagene TRANS GR reporter, mRNA transcription
# Summary of the method: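 Fluorescent capillary-electrophoresis quantitation of reporter mRNA is the readout, taken 24 h after dosing human HepG2 cells carrying transiently transfected GAL4-UAS reporter units activated by chimeric NR-GAL4 fusions; activity scored as induction over DMSO.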
# [3] = biological target: human Retinoic Acid Receptor beta (RARb), RARB (gene 5915) (UniProt P10826); experiment: ATG_RARb_TRANS: Attagene TRANS-FACTORIAL HepG2 Assay for human Retinoic Acid Receptor beta (AID 2283004; active = hit-call score of the fitted dose curve at least 0.9, where 1 is the maximum)
# Summary of the method: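 HepG2 cells transiently transfected with multiplexed GAL4-UAS reporter units expressing chimeric NR–Gal4 fusions; 24 h compound exposure. Reporter mRNA quantified by RT-PCR, 6-FAM labelling, HpaI digestion and capillary electrophoresis; gain-of-signal fitted against DMSO baseline.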
# [4] = biological target: Retinoic acid receptor alpha (Homo sapiens) (UniProt P10276); experiment: ATG_RARa_TRANS: Attagene TRANS-FACTORIAL HepG2 Assay for human Retinoic Acid Receptor alpha (RARa) (AID 2283005; active = hit-call score of the fitted dose curve at least 0.9, where 1 is the maximum)
# Summary of the method: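 HepG2 cells transiently transfected with multiple reporter units expressing chimeric RARα-GAL4 fusion, with GAL4-UAS-driven reporters. After 24 h compound exposure, reporter mRNA induction quantified by RT-PCR and capillary electrophoresis with fluorescent labeling; gain-of-signal fitted relative to DMSO control.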
# [5] = biological target: human Retinoic Acid Receptor gamma (RARg), RARG (gene 5916) (UniProt P13631); experiment: ATG_RARg_TRANS: Attagene TRANS-FACTORIAL HepG2 Assay for human Retinoic Acid Receptor gamma (RARg) (AID 2283009; active = hit-call score of the fitted dose curve at least 0.9, where 1 is the maximum)
# Summary of the method: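 HepG2, RARg-GAL4 TRANS system, 24 h exposure; reporter mRNA by RT-PCR + CE fluorescence; increase over DMSO.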
# [6] = CEETOX_H295R_MTT_cell_viability: Viability Assessment in the CeeTox HT-H295R MTT Assay (AID 2283718);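 as to AC50: curve fitted both ways so AC50 may mark viability loss or gain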
# Summary of the method: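 H295R cells prestimulated 48 h with 10 uM forskolin, then exposed 48 h to test chemical (0.1% DMSO final). Viability by MTT (0.5 mg/ml, 4 h, 37 C), absorbance 570/650 nm; percent change versus DMSO, bidirectional fit.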
# [7] = read-out: Secreted IgG (sIgG), gene 3500; experiment: BSK_BT_sIgG: BioMAP Diversity Plus: BT Assay for Secreted IgG (sIgG) Biomarker Activity (AID 2284226); settings: primary human B cells with PBMC
# Summary of the method: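 Secreted IgG from a human primary B cell–PBMC co-culture was measured by ELISA 24 hours after dosing, with DMSO defining baseline activity.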
# [8] = read-out: Interleukin 6 (IL6), IL6 (gene 3569); experiment: BSK_BT_xIL6: BioMAP Diversity Plus: BT Assay for Interleukin 6 (IL6) Biomarker Activity (AID 2284228); settings: primary human B cells with PBMC
# Summary of the method: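 Human B cell plus PBMC co-culture exposed to test chemical for 24 h; secreted IL-6 quantified by Luminex xMAP bead assay. Activity fitted in the positive direction against DMSO as negative control and baseline.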
# [9] = read-out: Vascular cell adhesion molecule 1 (VCAM1), VCAM1 (gene 7412); experiment: BSK_MyoF_VCAM1: BioMAP Diversity Plus: MyoF Assay for Vascular cell adhesion molecule 1 (VCAM1) Biomarker Activity (AID 2284231); settings: primary human lung fibroblasts
# Summary of the method: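 Primary human lung fibroblasts were dosed with test chemical for 24 h, then cell-surface VCAM-1 was measured by ELISA. Activity was fitted in the positive direction against DMSO as negative control and baseline.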
# [10] = read-out: Actin alpha 1 (ACTA1), ACTA1 (gene 58); experiment: BSK_MyoF_ACTA1: BioMAP Diversity Plus: MyoF Assay for Actin alpha 1 (ACTA1) Biomarker Activity (AID 2284244); settings: primary human lung fibroblasts
# Summary of the method: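 Measured by ELISA: alpha-smooth muscle actin in human primary lung fibroblasts 24 h after dosing, with DMSO as baseline and upward signal change as the fitted direction.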
# [11] = read-out: Basic fibroblast growth factor (bFGF), FGF2 (gene 2247); experiment: BSK_MyoF_bFGF: BioMAP Diversity Plus: MyoF Assay for Basic fibroblast growth factor (bFGF) Biomarker Activity (AID 2284246); settings: primary human lung fibroblasts
# Summary of the method: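 In this multiplexed cell system, lung fibroblasts (human primary) receive test chemical for 24 h before ELISA detection of bFGF; DMSO defines baseline and the analysis direction is positive.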
# [12] = read-out: Interleukin-8 (IL8), CXCL8 (gene 3576); experiment: BSK_MyoF_IL8: BioMAP Diversity Plus: MyoF Assay for Interleukin-8 (IL8) Biomarker Activity (AID 2284261); settings: primary human lung fibroblasts
# Summary of the method: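 ELISA read-out of IL-8 from primary human lung fibroblasts, 24 h post-dose; positive-direction curve fitting relative to DMSO vehicle baseline.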
# Decorin, DCN (gene 1634) = experiment: BSK_MyoF_Decorin: BioMAP Diversity Plus: MyoF Assay for Decorin Biomarker Activity (AID 2284265); settings: primary human lung fibroblasts
# Summary of the method: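 Human lung fibroblasts in the MyoF system were exposed to compound for 24 h, after which decorin was quantified by ELISA. Activity was fitted in the positive direction relative to DMSO negative control.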
# [13] = BSK_MyoF_SRB: Viability Assessment in the BioMAP Diversity Plus: MyoF Assay (AID 2284267); settings: primary human lung fibroblasts;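 also: total protein by SRB absorbance in parallel cultures as cytotoxicity measure; cells assessed 24 h after compound addition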
# Summary of the method: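 Cytotoxicity in primary human lung fibroblasts is gauged by SRB total-protein staining 24 h after dosing, with DMSO as the negative control.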
# [14] = biological target: rat Thyrotropin Releasing Hormone Receptor (TRH), Trhr (gene 25570) (UniProt Q01717); experiment: NVS_GPCR_rTRH: NovaScreen (NVS) G Protein-Coupled Receptor Assay for rat Thyrotropin Releasing Hormone Receptor (TRH) (AID 2283329; active = hit-call score of the fitted dose curve at least 0.9, where 1 is the maximum;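 also: hit means lower bound tracer signal versus DMSO baseline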)
# Summary of the method: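 Rat forebrain membrane prep, radioligand displacement, filter scintillation readout at 4 h. Single conc 25 uM, duplicate; actives retested as concentration series. DMSO = negative control/baseline.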
# [15] = biological target: Bile acid receptor (Homo sapiens) (UniProt Q96RI1); experiment: OT_FXR_FXRSRC1_1440: Odyssey Thera (OT) 24-hour HEK293T Protein-Complementation Assay for Farnesoid X receptor/SRC-1 Co-activator (AID 2283384; active = hit-call score of the fitted dose curve at least 0.9, where 1 is the maximum)
# Summary of the method: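 Cell-based binding reporter: interaction of FXR with SRC-1 brings reporter fragments together, giving a fluorescence signal read 24 h after dosing of HEK293T cells.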
# [16] = biological target: human Peripheral-type Benzodiazepine Receptor (PBR), TSPO (gene 706) (UniProt P30536); experiment: NVS_MP_hPBR: NovaScreen (NVS) Membrane Protein Assay for human Peripheral-type Benzodiazepine Receptor (PBR) (AID 2283331; active = hit-call score of the fitted dose curve at least 0.9, where 1 is the maximum;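 also: hits reduce radioligand binding relative to DMSO baseline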)
# Summary of the method: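 Human colonic cell membranes were incubated with test chemical for 1 hour; radioligand binding was measured by filter-based scintillation counting. Primary screen ran in duplicate at 25 uM, with actives followed in concentration series; loss of signal versus DMSO baseline.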
# Chain of human Retinoic Acid Receptor beta (RARb), RARB (gene 5915) (P10826 whole entry, looked up, the tested form may be a part): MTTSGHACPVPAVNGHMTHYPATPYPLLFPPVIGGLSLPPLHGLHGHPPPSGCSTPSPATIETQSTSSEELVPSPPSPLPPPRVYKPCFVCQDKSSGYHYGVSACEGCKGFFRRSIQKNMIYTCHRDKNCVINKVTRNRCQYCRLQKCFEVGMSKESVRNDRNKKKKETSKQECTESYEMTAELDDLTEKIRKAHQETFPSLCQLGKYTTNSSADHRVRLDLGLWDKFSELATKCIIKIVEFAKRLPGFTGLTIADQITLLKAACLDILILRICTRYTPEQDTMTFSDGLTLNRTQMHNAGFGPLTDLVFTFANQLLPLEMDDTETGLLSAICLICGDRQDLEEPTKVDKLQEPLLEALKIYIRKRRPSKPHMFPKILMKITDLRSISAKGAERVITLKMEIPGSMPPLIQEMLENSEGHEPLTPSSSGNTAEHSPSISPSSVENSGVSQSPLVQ
# Chain of Androgen receptor (Homo sapiens) (P10275 whole entry, looked up, the tested form may be a part): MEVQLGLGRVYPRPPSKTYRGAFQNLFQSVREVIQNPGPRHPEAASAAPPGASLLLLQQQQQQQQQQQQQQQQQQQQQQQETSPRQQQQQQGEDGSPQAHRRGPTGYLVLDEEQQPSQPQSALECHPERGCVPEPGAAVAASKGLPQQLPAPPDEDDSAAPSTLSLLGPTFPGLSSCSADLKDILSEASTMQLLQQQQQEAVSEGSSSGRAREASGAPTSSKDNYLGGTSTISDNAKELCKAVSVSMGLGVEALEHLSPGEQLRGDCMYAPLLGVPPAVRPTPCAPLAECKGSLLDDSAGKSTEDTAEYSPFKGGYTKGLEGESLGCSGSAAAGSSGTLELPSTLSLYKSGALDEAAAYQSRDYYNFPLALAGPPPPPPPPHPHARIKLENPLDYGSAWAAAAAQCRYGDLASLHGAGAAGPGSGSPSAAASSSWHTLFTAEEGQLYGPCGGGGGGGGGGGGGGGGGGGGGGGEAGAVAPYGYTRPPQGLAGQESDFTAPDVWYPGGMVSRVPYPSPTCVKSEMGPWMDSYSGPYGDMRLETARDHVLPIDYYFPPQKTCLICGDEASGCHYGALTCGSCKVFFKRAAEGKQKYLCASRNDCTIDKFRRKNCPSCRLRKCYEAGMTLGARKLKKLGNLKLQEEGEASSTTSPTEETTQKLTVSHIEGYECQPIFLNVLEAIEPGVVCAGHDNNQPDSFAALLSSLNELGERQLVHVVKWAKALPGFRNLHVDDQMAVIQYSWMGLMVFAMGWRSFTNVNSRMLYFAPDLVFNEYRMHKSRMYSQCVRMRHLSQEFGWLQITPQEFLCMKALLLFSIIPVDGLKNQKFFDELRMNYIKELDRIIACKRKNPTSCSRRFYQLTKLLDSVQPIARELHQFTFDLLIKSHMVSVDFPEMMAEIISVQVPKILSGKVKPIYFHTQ
# Chain of human Peripheral-type Benzodiazepine Receptor (PBR), TSPO (gene 706) (P30536 whole entry, looked up): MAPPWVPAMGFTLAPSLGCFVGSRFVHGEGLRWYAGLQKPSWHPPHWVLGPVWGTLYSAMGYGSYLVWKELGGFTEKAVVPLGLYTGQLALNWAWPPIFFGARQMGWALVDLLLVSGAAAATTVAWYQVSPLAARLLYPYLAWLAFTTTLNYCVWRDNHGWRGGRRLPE
# Chain of human Retinoic Acid Receptor gamma (RARg), RARG (gene 5916) (P13631 whole entry, looked up, the tested form may be a part): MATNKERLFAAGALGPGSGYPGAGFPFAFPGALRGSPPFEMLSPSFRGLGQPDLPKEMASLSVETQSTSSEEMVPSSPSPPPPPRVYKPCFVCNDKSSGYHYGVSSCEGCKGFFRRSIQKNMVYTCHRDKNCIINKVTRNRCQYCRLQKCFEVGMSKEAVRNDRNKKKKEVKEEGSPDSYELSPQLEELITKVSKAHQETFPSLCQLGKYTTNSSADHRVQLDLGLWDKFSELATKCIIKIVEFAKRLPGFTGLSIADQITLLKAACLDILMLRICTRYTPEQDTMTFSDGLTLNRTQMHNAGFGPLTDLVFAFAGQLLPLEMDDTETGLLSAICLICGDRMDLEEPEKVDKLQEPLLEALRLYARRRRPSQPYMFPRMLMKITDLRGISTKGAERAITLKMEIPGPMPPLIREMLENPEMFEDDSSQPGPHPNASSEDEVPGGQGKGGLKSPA
# Chain of Retinoic acid receptor alpha (Homo sapiens) (P10276 whole entry, looked up, the tested form may be a part): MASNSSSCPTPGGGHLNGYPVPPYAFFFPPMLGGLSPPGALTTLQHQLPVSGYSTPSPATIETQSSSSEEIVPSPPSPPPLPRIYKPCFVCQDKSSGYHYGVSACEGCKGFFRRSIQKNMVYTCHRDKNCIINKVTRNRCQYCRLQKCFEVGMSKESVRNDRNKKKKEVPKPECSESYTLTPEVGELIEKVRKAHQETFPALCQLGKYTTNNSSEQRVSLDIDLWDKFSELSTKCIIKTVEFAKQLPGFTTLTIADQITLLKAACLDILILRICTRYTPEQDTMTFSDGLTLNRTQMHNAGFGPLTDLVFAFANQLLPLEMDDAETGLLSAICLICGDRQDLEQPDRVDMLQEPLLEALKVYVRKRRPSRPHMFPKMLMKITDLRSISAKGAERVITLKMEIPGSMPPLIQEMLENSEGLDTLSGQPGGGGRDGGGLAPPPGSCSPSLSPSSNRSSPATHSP
# Chain of Glucocorticoid receptor (Homo sapiens) (P04150 whole entry, looked up, the tested form may be a part): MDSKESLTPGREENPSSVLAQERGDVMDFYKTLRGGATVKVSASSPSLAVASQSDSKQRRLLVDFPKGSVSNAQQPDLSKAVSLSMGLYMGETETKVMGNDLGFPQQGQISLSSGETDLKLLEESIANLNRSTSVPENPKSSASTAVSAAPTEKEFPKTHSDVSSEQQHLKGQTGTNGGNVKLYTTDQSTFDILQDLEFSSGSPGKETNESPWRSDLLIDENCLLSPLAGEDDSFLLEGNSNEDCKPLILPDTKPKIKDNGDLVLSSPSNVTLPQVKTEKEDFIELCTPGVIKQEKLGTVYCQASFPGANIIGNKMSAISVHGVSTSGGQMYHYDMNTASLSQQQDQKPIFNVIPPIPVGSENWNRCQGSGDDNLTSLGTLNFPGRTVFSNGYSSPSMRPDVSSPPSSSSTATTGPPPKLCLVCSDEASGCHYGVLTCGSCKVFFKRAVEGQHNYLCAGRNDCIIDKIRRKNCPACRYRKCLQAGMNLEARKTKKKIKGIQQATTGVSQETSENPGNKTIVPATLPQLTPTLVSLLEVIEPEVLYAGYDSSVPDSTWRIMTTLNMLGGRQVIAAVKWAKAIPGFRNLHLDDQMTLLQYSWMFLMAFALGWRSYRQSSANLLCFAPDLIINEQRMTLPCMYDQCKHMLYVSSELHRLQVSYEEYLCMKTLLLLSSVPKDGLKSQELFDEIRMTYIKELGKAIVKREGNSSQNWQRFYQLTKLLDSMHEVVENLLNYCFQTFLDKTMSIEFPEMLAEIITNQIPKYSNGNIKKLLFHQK
# Chain of rat Thyrotropin Releasing Hormone Receptor (TRH), Trhr (gene 25570) (Q01717 whole entry, looked up): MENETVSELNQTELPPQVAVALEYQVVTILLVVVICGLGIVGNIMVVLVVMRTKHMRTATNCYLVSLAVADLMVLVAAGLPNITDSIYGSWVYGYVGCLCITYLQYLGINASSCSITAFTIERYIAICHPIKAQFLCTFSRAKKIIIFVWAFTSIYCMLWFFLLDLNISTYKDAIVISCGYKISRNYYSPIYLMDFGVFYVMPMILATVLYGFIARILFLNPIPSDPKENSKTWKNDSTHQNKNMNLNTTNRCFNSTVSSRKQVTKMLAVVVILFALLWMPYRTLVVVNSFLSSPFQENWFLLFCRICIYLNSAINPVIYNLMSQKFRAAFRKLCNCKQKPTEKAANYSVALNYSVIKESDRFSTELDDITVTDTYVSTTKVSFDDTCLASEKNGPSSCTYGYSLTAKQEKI
# Chain of Bile acid receptor (Homo sapiens) (Q96RI1 whole entry, looked up, the tested form may be a part): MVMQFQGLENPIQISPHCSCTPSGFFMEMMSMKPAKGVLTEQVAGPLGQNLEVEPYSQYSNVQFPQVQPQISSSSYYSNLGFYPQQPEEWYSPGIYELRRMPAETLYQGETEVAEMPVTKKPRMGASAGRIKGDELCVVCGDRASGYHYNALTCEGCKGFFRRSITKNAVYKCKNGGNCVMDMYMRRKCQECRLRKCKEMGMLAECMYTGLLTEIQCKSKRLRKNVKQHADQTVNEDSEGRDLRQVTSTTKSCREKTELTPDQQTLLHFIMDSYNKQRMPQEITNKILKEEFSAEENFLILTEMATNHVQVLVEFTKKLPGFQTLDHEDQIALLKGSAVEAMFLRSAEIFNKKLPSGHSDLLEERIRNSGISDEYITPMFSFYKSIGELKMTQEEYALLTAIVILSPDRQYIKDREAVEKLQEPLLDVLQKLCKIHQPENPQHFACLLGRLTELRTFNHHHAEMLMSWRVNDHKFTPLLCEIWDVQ
structure (smiles),measurement,setting,value
N#Cc1cc(I)c(O)c(I)c1,outcome,[1],inactive
same,outcome,[2],inactive
same,outcome,[3],inactive
same,outcome,[4],inactive
same,outcome,[5],inactive
CC(Cc1ccc(C(C)(C)C)cc1)CN1C[C@@H](C)O[C@@H](C)C1 (stereo partly drawn),AC50,[6],65.8 µM (active)
CC(C)CCCCCCCOC(=O)c1ccccc1C(=O)OCCCCCCCC(C)C,outcome,[7],inactive
same,outcome,[8],inactive
same,outcome,[9],inactive
same,outcome,[10],inactive
same,outcome,[11],inactive
same,outcome,[12],inactive
same,outcome,"Decorin, DCN (gene 1634)",inactive
same,outcome,[13],inactive
O=P(O)(Oc1ccccc1)Oc1ccccc1,outcome,[2],inactive
same,outcome,[14],inactive
same,outcome,[15],inactive
CCC(C)c1cc([N+](=O)[O-])cc([N+](=O)[O-])c1OC(=O)C=C(C)C (stereo not drawn),AC50,[7],20 µM (active)
same,AC50,[8],20 µM (active)
same,AC50,[9],3.66 µM (active)
same,AC50,[10],5.45 µM (active)
same,AC50,[11],32.6 µM (active)
same,AC50,[12],36.9 µM (active)
same,AC50,"Decorin, DCN (gene 1634)",20 µM (active)
same,AC50,[13],20.8 µM (active)
CC(C)(C)C(O)C(Oc1ccc(-c2ccccc2)cc1)n1cncn1 (stereo not drawn),outcome,[1],inactive
same,outcome,[16],inactive
same,outcome,[6],inactive
same,AC50,[7],17.9 µM (active)
same,outcome,[8],inactive
same,AC50,[9],30 µM (active)
same,AC50,[10],34.5 µM (active)
same,AC50,[11],33.6 µM (active)
same,outcome,[12],inactive
same,AC50,"Decorin, DCN (gene 1634)",36.5 µM (active)
same,AC50,[13],32 µM (active)
CCc1cc(C)cc(CC)c1-c1c(OC(=O)C(C)(C)C)n2n(c1=O)CCOCC2,outcome,[16],inactive
same,outcome,[7],inactive
same,outcome,[8],inactive
same,outcome,[9],inactive
same,AC50,[10],20 µM (active)
same,outcome,[11],inactive
same,outcome,[12],inactive
same,outcome,"Decorin, DCN (gene 1634)",inactive
same,outcome,[13],inactive
Nc1ccccc1C(=O)Oc1ccc2ccccc2c1,outcome,[1],inactive
[N-]=[N+]=CC(=O)OC[C@H](N)C(=O)O,outcome,[4],inactive
Nc1ccc(-c2ccc(N)c(N)c2)cc1N,outcome,[4],inactive
same,AC50,[7],15.4 µM (active)
same,outcome,[8],inactive
same,AC50,[9],20 µM (active)
same,AC50,[10],20 µM (active)
same,outcome,[11],inactive
same,outcome,[12],inactive
same,outcome,"Decorin, DCN (gene 1634)",inactive
same,outcome,[13],inactive
CCCCOP(=O)(O)OCCCC,outcome,[1],inactive
O=C1C(Cl)=C(Cl)C(=O)C(Cl)=C1Cl,outcome,[1],inactive
same,outcome,[5],inactive
same,AC50,[16],34.4 µM (active)
same,AC50,[7],32.6 µM (active)
same,AC50,[8],30.3 µM (active)
same,AC50,[9],20.5 µM (active)
same,AC50,[10],23.8 µM (active)
same,AC50,[11],30.9 µM (active)
same,AC50,[12],32 µM (active)
same,outcome,"Decorin, DCN (gene 1634)",inactive
same,AC50,[13],29.6 µM (active)
COC(=O)COc1ccc(Cl)cc1Cl,AC50,[16],14.9 µM (active)
Nc1c(Cl)c(Cl)c(Cl)c(Cl)c1Cl,outcome,[1],inactive
same,outcome,[3],inactive
same,outcome,[4],inactive
same,outcome,[5],inactive
CCc1cccc(C)c1N(C(=O)CCl)[C@@H](C)COC,outcome,[3],inactive
same,AC50,[16],2.89 µM (active)
CC(C)(C)C(=O)CCl,AC50,[7],8.03 µM (active)
same,outcome,[8],inactive
same,AC50,[9],20 µM (active)
same,outcome,[10],inactive
same,outcome,[11],inactive
same,outcome,[12],inactive
same,outcome,"Decorin, DCN (gene 1634)",inactive
same,outcome,[13],inactive
